Records with an inconclusive call do not appear. Values without a mark were called inactive. The source made the active and inactive calls. Calls follow the shape of the dose curve; as a rule, active = well fitted inhibition curve with a large enough effect; inconclusive = small, poorly fitted or top-dose-only effect; inactive = no such curve, though single readings can be large or run the other way.
% is scaled to controls: 0 for no effect and ±100 for the full control effect.

In this assay the test system is Zika virus NS2B-NS3 protease (linked construct). Nature of the assay: Primary screen NINDS Rhodamine qHTS for Zika virus inhibitors (AID 1347160). Also: nearly all actives have a fitted effect of over 55% in size. The settings on record: purified NS2B-NS3 protease, Rhodamine110 substrate fluorescence; series mostly up to 57.1 µM; activity change, negative = inhibition: at the top concentration. Put shortly:
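In 10 mM Tris-HCl pH 8.0 containing 0.01% Tween 20, linked NS2B-NS3 protease (25 nM final) is exposed to test compounds for 15 min. Cleavage of 1.5 microM Rhodamine110 substrate is tracked by fluorescence over 15 min.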
`CC(C)=CCC/C(C)=C/CO[C@@H]1O[C@H](CO)[C@@H](O)[C@H](O)[C@H]1O`: the “outcome” value is “inactive [at 33.1 µM]”.
Consider `COc1ccc(/C=C\C(=O)O)c(O[C@@H]2O[C@H](CO)[C@@H](O)[C@H](O)[C@H]2O)c1`, for which the “activity change, negative = inhibition” value is 11.4% [at 33.1 µM].
Still for that read-out and setting: for `CC1(C)C2CC(OC3OC(COC4OCC(O)(CO)C4O)C(O)C(O)C3O)C1(C)CC2O` (stereo unspecified) the value was -1.43% [at 33.1 µM]; for `CO[C@@H](C)Cn1c(=O)n(C)c2cnc3ccc(-c4cncc(C(C)(C)O)c4)cc3c21`, 12.6%; for `COc1cc2ncnc(Nc3cccc(O)c3)c2cc1OC`, 10.8%.
On the same count and under the same terms, for `COc1cc(Br)c(S(=O)(=O)Nc2ccc(C(F)(F)F)c(O[C@@H]3CCN(C)C3)c2)cc1OC` the value was 18.4%; for `CC(C)(C)CCN1C[C@@H]2C(CNC(=O)c3cc(Cl)cc(Cl)c3)[C@@H]2C1` (stereo partly specified), 51.4%; for `CC(=O)OC[C@@]12C(=O)C[C@@H](C)[C@]3(C[C@@H](c4ccoc4)O[C@H]3OC(C)=O)[C@H]1CCC[C@]21CO1`, -0.716% [at 33.1 µM].
Turning to `CC(C)(C)c1cc(Br)cc([C@H](CC(=O)O)NC(=O)CNC(=O)c2cc(O)cc(NC3=NCC(O)CN3)c2)c1` (stereo partly specified), the molecule was called inactive.
With `Cc1ccc(Cc2c(C)nc3nc(SCC(=O)NCCN4CCNCC4)nn3c2C)cc1`, the “activity change, negative = inhibition” value was 19.5%.
On to `CN[C@@H]1[C@H](O[C@H]2[C@H](O[C@@H]3[C@@H](O)[C@H](O)[C@@H](N=C(N)N)[C@H](O)[C@H]3N=C(N)N)O[C@@H](C)[C@]2(O)C=O)O[C@@H](CO)[C@H](O)[C@H]1O`, for which the “outcome” value is “inactive [at 33.1 µM]”.
`CC(=O)O[C@H]1[C@H](O[C@H]2[C@@H]3C=CO[C@@H](O[C@@H]4O[C@H](CO)[C@@H](O)[C@H](O)[C@H]4O)[C@@H]3[C@@]3(CO)O[C@@H]23)O[C@@H](C)[C@H](OC(=O)/C=C/c2ccccc2)[C@H]1OC(=O)/C=C/c1ccccc1`: the “activity change, negative = inhibition” value was -5.71% [at 15.1 µM].
Take `CC(C)C(C#N)O[C@@H]1O[C@H](CO[C@@H]2O[C@@H](C)[C@H](O)[C@@H](O)[C@H]2O)[C@@H](O)[C@H](O)[C@H]1O` (stereo partly specified): the “outcome” value is “inactive [at 33.1 µM]”.
With `C=C(C)C(=O)OC1C(OC(C)=O)/C(C=O)=C\CC/C(CO)=C/C2OC(=O)C(=C)C21` (stereo unspecified), the “activity change, negative = inhibition” value was 32.2% [at 33.1 µM].
On to `C=C1C(O)C(O)C2(CC3C(C)=CCC4C(C)(CO)CCCC34C)OC2C1O` (stereo unspecified), for which the “outcome” value was “inactive [at 33.1 µM]”.
Turning to `C[C@H]1CC(=O)Nc2cccc(-c3cnn(C(C)(C)C)c3)c2N1`, the result was inactive.
As for `CC[C@H]1OC(=O)[C@](C)(F)C(=O)[C@H](C)[C@@H](O[C@@H]2O[C@H](C)C[C@H](N(C)C)[C@H]2O)[C@](C)(OC)C[C@@H](C)C(=O)[C@@H](C)[C@H]2N(CCCCn3cc(-c4cccc(N)c4)nn3)C(=O)O[C@]12C`, the “activity change, negative = inhibition” value is 53.6%.
The same measure, in the same setting: for `OC[C@H]1O[C@@H](Oc2cc(O)c3c(c2)O[C@@H](c2ccc(O)cc2)[C@H](O)C3)[C@H](O)[C@@H](O)[C@@H]1O` the value was 33.3% [at 33.1 µM].
Still for that read-out and setting: for `COc1c2c(c(CO)c3c1C(=O)OC3)OC1(C)CCC3(O)C(C)(C)OC(=O)CCC3(C)C1C2` (stereo unspecified) the value was -1.44% [at 33.1 µM]; for `CC[C@@H](O)C[C@@H]1C(C)=C[C@@H]2CCCC[C@@H]2[C@@]1(C)C(=O)O`, -12.1%; for `COc1ncc2cc(C(=O)Nc3cc(C(=O)NCc4cccc(Cl)c4)ccc3Cl)c(=O)[nH]c2n1`, -5.97%.
As to `CC(C)C(=O)OC[C@H]1O[C@H](O[C@H]2O[C@H](CO)[C@@H](O)[C@H](O)[C@H]2O)[C@H](O)[C@@H](O)[C@@H]1O`, the “outcome” value was “inactive [at 33.1 µM]”.
For `C=C[C@H]1C(O[C@@H]2O[C@H](CO)[C@@H](O)[C@H](O)[C@H]2O)OC=C2C(=O)N3CCc4c([nH]c5ccccc45)C3CC21` (stereo partly specified), the “activity change, negative = inhibition” value was 37.9% [at 33.1 µM].
The same measure, in the same setting: the value for `C[C@H](NC(c1cccc(C[P+](=O)O)c1)[C@H](C)O)c1ccc(Cl)c(Cl)c1` (stereo partly specified) was 36.3%; that for `C=CC(C)(C)c1[nH]c2cc3c(cc2c1CC1NC(=O)C2CCCN2C1=O)C=CC(C)(C)O3` (stereo unspecified) was 18.8% [at 33.1 µM]; that for `CC(O)CO[C@@H]1O[C@H](CO)[C@@H](O)[C@H](O)[C@H]1O` (stereo partly specified) was 26.2%.
For the molecule `O=C(O)c1ccc(CN2CCC(CN[C@@H]3C[C@H]3c3ccccc3)CC2)cc1`, the outcome was inactive.
Same read-out and setting: the value for `CC(O)/C=C/C1(O)C2(C)COC1(C)CC(O)C2` (stereo unspecified) was “inactive”.
On to `CC(=O)OC1C(=O)C2(C)C(O)CC3OCC3(OC(C)=O)C2C(OC(=O)c2ccccc2)C2(O)CC(OC(=O)C(O)C(NC(=O)c3ccccc3)c3ccccc3)C(C)=C1C2(C)C` (stereo unspecified), for which the “activity change, negative = inhibition” value was -19.5%.
Same read-out and setting: the value for `CN(C)CCn1cc(S(=O)(=O)c2cccc(F)c2)c2cccnc21` was 28.5%.
Consider `Cc1c(C(=O)N2CCOc3ccc(-c4ccc(N)nc4)cc3C2)ccc(S(C)(=O)=O)c1F`, for which the outcome was inactive.

The values above are taken from PubChem BioAssay (NCATS).
